# Source: PubChem BioAssay AID1209 (Sanford-Burnham Center for Chemical Genomics, 2008)
# About 810 (0.43%) of roughly 190,000 compounds were called active. No stated cut-off is given here; in the data, active means inhibition above about 50%; inactive means the rest. Many of the other results were omitted from the sample, so actives are more common in it than they were.
# Target: Mannose-6-phosphate isomerase (Homo sapiens) (UniProt P34949)
# Experiment: inhibitors of human PMI, primary screen, biochemical, fluorescence intensity, coupled assay (AID 1209);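 further: plate controls were DMSO vehicle for no effect and wells lacking substrate for full effect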
# Conditions: purified PMI enzyme, at 20 µM, stronger effect = higher value
# Sequence of Mannose-6-phosphate isomerase (Homo sapiens) (P34949 whole entry, looked up): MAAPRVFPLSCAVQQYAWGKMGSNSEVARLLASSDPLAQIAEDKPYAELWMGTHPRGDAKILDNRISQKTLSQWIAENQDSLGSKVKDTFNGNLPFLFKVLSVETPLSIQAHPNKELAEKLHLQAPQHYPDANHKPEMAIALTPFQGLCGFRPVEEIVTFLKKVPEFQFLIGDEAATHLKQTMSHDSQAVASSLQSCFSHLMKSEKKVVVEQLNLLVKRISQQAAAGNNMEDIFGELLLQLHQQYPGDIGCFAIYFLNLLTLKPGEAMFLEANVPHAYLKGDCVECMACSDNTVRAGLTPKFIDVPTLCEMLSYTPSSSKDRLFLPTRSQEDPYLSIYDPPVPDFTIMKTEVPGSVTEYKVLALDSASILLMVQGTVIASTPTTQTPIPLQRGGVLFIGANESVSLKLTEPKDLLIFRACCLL
row,SMILES,inhibition
1,Cc1ccc(N=C2NC(=O)c3cc([N+](=O)[O-])ccc32)cc1,14.1% (inactive)
2,Cc1ccc(OCCn2c(=S)[nH]c3c(N)ncnc32)cc1,8.7% (inactive)
3,CCOC(=O)Cc1csc(SCn2nnc3ccccc3c2=O)n1,1.9% (inactive)
4,CCOc1cc(C(=O)Nc2cccc(C(C)=O)c2)ccc1OCC(=O)N1CCCCC1,8.7% (inactive)
5,Brc1cccc(-c2nnc3sc(CN4CCC5(CC4)OCCO5)cn23)c1,101% (active)
6,COc1ccnc(Oc2ccc(Cl)cc2)c1C#N,-5.9% (inactive)
7,Cc1cc(NC(=S)N(CCCN2CCN(C)CC2)Cc2ccco2)ccc1Cl,3.6% (inactive)
8,CC(=O)N1CCc2cc(S(=O)(=O)CCC(=O)N3CCc4ccccc4C3)ccc21,-7.9% (inactive)
9,N#CC1=C2SCN(Cc3ccccc3)CN2C(=O)CC1c1cccs1 (stereo unspecified),40.2% (inactive)
10,N#C/C(=C/c1ccc(CNS(=O)(=O)c2ccccc2)o1)C(=O)NCc1ccccc1,7.8% (inactive)
11,NC(=O)C1CCN(C(=S)c2ccc(-c3ccc(Br)cc3)o2)CC1,-10% (inactive)
12,Cc1nnc(Sc2cc(NCCO)c([N+](=O)[O-])c3nonc23)s1,-0.7% (inactive)
13,Nc1cc2nc[nH]c2cc1N,68.3% (active)
14,Cc1ccc(COc2ccc(Br)cc2/C=N/O)cc1,19.7% (inactive)
15,COc1cc(NC(=O)CN2C(=O)CN(C)C2=O)c(C)cc1[N+](=O)[O-],-9.8% (inactive)
16,COc1ccc([C@@H]2C[C@H]3CN(c4ccccc4)C(=O)[C@]34CCCN24)c(OC)c1OC,-8.3% (inactive)
17,COc1ccc(OCc2n[nH]c(=S)n2N)cc1,80.7% (active)
18,O=C(Nc1ccccc1OC(F)F)c1ccc(F)cc1,109% (active)
19,Cc1ccc(SCc2cn3cccnc3n2)cc1,12.5% (inactive)
20,COc1ccc(NC(=O)CCCn2c(=O)c3sccc3n(Cc3ccccc3C)c2=O)cc1,6.6% (inactive)
21,CC(C)CC(=O)Nc1cccc(NC(=O)CC(C)C)n1,-6.8% (inactive)
